{"source": "PubChem BioAssay AID652068", "about": "(The Scripps Research Institute Molecular Screening Center, 2013)", "note": "Hit rate of the full screen: of about 4,300 compounds, about 4,000 (93%) were called active. So high a share suggests a set chosen from earlier hits. Not all results are given here. Values without a mark were called inactive.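 The calls were made as follows: active = inhibition above its plate's cutoff, the mean test-well inhibition plus 3 SD (cut at about 4.8% in these data); inactive = the rest.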", "data": [{"assay": "displacement of TO-PRO-1 from CAG DNA duplex, counter-screen for rCAG RNA repeat binder project, biochemical, fluorescence, TO-PRO-1 dye, d(CAG) DNA oligo (AID 652068);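 also: 0% = DNA dye mix with DMSO and 100% = 100 µM mitoxantrone; hits displace the dye from DNA and so lower well fluorescence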", "settings": "d(CAG) DNA oligo TO-PRO-1 dye displacement, at 3 µM, stronger effect = higher value", "values": [{"smiles": "Cc1cc(NS(=O)(=O)c2ccc(NC(=O)CSc3nnc(SCc4ccc(F)cc4)s3)cc2)nc(C)n1", "inhibition": "13% (active)"}, {"smiles": "Cc1ccc(Cn2c(SCC(=O)N/N=C/c3ccccc3OCC(=O)O)nc3ccccc32)cc1", "inhibition": "23% (active)"}, {"smiles": "COc1cc2ccccc2cc1C(=O)Nc1ccc(S(=O)(=O)Nc2cc(C)on2)cc1", "inhibition": "23.6% (active)"}, {"smiles": "COc1ccc(Br)cc1/C=N/Nc1ccc(S(=O)(=O)Nc2ccccc2C(=O)O)cc1[N+](=O)[O-]", "inhibition": "71.3% (active)"}, {"smiles": "CSc1nnc(NC(=O)c2nc(S(=O)(=O)Cc3ccc(C)cc3)ncc2Cl)s1", "inhibition": "11.6% (active)"}, {"smiles": "CC(C)c1ccc(CC(=O)N2CCC2(C)C(=O)NS(=O)(=O)c2ccc(C(C)(C)C)cc2)cc1", "note": "(stereo not drawn)", "inhibition": "25.3% (active)"}, {"smiles": "O=C(Nc1nnc(-c2ccccc2)o1)c1cc(-c2cccs2)nc2ccccc12", "inhibition": "28.7% (active)"}, {"smiles": "CC(=O)Nc1ccc(S(=O)(=O)Nc2nc(-c3ccc(C(C)(C)C)cc3)cs2)cc1", "inhibition": "30.7% (active)"}, {"smiles": "COC(=O)c1sccc1NC(=O)CSc1ccccc1NS(=O)(=O)c1cc(Cl)ccc1Cl", "inhibition": "32.6% (active)"}, {"smiles": "CC(Oc1ccc2c(-c3ccccc3)cc(=O)oc2c1)C(=O)NC(Cc1c[nH]c2ccccc12)C(=O)O", "note": "(stereo not drawn)", "inhibition": "16.9% (active)"}, {"smiles": "C=CCn1c(=S)[nH]c2scc(-c3ccco3)c2c1=O", "inhibition": "15.4% (active)"}, {"smiles": "O=C1CC(c2ccccc2)=NN1c1ccc([N+](=O)[O-])cc1", "inhibition": "14.2% (active)"}, {"smiles": "Cc1ccc(NC(=O)Nc2nnc(-c3ccncc3)s2)cc1", "inhibition": "13.7% (active)"}, {"smiles": "Cc1ccc(-n2ncc3c(Nc4cccc(C(=O)O)c4)ncnc32)cc1", "inhibition": "4.92% (active)"}, {"smiles": "CSc1ccc(C=Nn2c(-c3ccc(F)cc3)n[nH]c2=S)cc1", "inhibition": "11.3% (active)"}, {"smiles": "CC(C)c1ccc(Nc2nnc(SCC(=O)c3nnc(-c4ccccc4)o3)s2)cc1", "inhibition": "27.2% (active)"}, {"smiles": "COc1ccc(/C=C/C(=O)c2ccc(NS(=O)(=O)c3ccc(C)cc3)cc2)cc1O", "inhibition": "18.4% (active)"}, {"smiles": "Cc1oc2cc([N+](=O)[O-])c(O)c([N+](=O)[O-])c2c1C(=O)c1ccc(Br)cc1", "inhibition": "15.8% (active)"}, {"smiles": "Cc1nnc(SC(C(=O)Nc2cc(Cl)cc(Cl)c2)c2ccccc2)[nH]c1=O", "note": "(stereo not drawn)", "inhibition": "28% (active)"}, {"smiles": "Cc1c(C)c2c(OCC(=O)N[C@@H](C(=O)O)c3ccccc3)cc3c(c2oc1=O)CCC(C)(C)O3", "inhibition": "12.5% (active)"}, {"smiles": "O=C(Cc1ccccc1)Nc1ccc(C(=O)Nc2ccccc2C(=O)O)cc1", "inhibition": "10.5% (active)"}, {"smiles": "COc1cc(NC(=O)c2ccccc2NS(=O)(=O)c2ccc(Cl)s2)cc(OC)c1", "inhibition": "46.6% (active)"}, {"smiles": "CCc1nnc(NS(=O)(=O)c2ccc(NC(=O)c3cccc(OC(F)(F)C(F)F)c3)cc2)s1", "inhibition": "22.8% (active)"}, {"smiles": "Cc1ccc(C(=O)O)cc1-c1ccc(/C=C2\\SC(=O)N(CC(=O)Nc3ccc4c(c3)OCO4)C2=O)o1", "inhibition": "59.2% (active)"}, {"smiles": "Cc1ccc(NC(=O)CC2S/C(=N/N=C3\\CCCc4ccccc43)NC2=O)cc1", "note": "(stereo not drawn)", "inhibition": "17.1% (active)"}, {"smiles": "O=C(N/N=C/c1c(Cl)[nH]c2ccccc12)c1sc2ccccc2c1Cl", "inhibition": "17.5% (active)"}, {"smiles": "Cc1cccc(OCC(=O)Nc2ccc(C(=O)O)cc2NC(=O)COc2cccc(C)c2)c1", "inhibition": "11.1% (active)"}, {"smiles": "Cc1ccc(C(=O)/C=C/Nc2ccc(S(=O)(=O)Nc3onc(C)c3C)cc2)cc1", "inhibition": "16.3% (active)"}, {"smiles": "C[C@H]([C@@H](O)[C@@H](O)[C@@H](C)C(C)(C)C)[C@H]1CC[C@H]2C3CC[C@H]4C[C@H](OS(=O)(=O)O)[C@@H](OS(=O)(=O)O)C[C@]4(C)[C@H]3CC[C@]12C", "note": "(stereo partly drawn)", "inhibition": "61.2% (active)"}, {"smiles": "CCn1c(SCC(=O)Nc2ccc(S(=O)(=O)Nc3onc(C)c3C)cc2)nnc1-c1ccccc1", "inhibition": "6.29% (active)"}, {"smiles": "COc1ccc(Cl)cc1-n1c(=S)sc2c(=O)n(-c3ccc(F)cc3)c(SCC(=O)O)nc21", "inhibition": "8.24% (active)"}, {"smiles": "CC1CCCCN1S(=O)(=O)c1ccc(C(=O)Nc2nnc(-c3cccs3)o2)cc1", "note": "(stereo not drawn)", "inhibition": "14.2% (active)"}, {"smiles": "Clc1ccccc1CSc1nnc(-c2ccco2)c(-c2ccco2)n1", "inhibition": "30% (active)"}, {"smiles": "COc1cc(C(=O)Nn2c(O)c(C3=c4ccccc4=NC3=O)sc2=S)ccc1O", "inhibition": "8.15% (active)"}, {"smiles": "O=C(NNc1c2ccccc2nc2ccccc12)c1cc2ccccc2cc1O", "inhibition": "27.7% (active)"}, {"smiles": "O=C(Nc1cccc(Cl)c1)Nc1ccccc1NS(=O)(=O)c1cccs1", "inhibition": "9.83% (active)"}, {"smiles": "CCOC(=O)c1ccccc1N1C(=O)C2Sc3[nH]c(=O)sc3C(/C=C/c3ccccc3)C2C1=O", "note": "(stereo not drawn)", "inhibition": "18.1% (active)"}, {"smiles": "O=C1Oc2ccccc2C(=O)/C1=C/c1ccccc1O", "inhibition": "10.7% (active)"}, {"smiles": "Cc1cc(OC(C)C(=O)Nc2ccc(S(=O)(=O)Nc3onc(C)c3C)cc2)cc(C)c1Cl", "note": "(stereo not drawn)", "inhibition": "26.6% (active)"}, {"smiles": "Cc1sc(NC(=O)c2ccc3ncsc3c2)c(C(N)=O)c1C", "inhibition": "7.12% (active)"}, {"smiles": "Cc1ccccc1-c1ccc2c(c1)O[C@@H](CN(C)Cc1ccc(C(=O)O)cc1)[C@@H](C)CN([C@H](C)CO)S2(=O)=O", "inhibition": "21.1% (active)"}, {"smiles": "Cc1ccccc1-n1c(SCC(=O)Nc2cccc3ccccc23)nc(O)cc1=O", "inhibition": "7.03% (active)"}, {"smiles": "CCC(C)Cn1c(O)cc2nn(-c3nc4ccccc4s3)c(=O)c-2c1C", "note": "(stereo not drawn)", "inhibition": "30.4% (active)"}, {"smiles": "Cc1cc(Br)cn2c(Cc3cccc(F)c3)c(-c3cccc(Br)c3)nc12", "inhibition": "2.14%"}, {"smiles": "CN(C(=O)COC(=O)c1cc(-c2ccco2)nc2ccccc12)C1CCS(=O)(=O)C1", "note": "(stereo not drawn)", "inhibition": "13.2% (active)"}, {"smiles": "COc1cc(C2CC(=O)N3CN(Cc4ccccc4)CSC3=C2C#N)ccc1OCc1ccccc1", "note": "(stereo not drawn)", "inhibition": "12.4% (active)"}, {"smiles": "COc1ccc(-c2cc(=O)oc3cc(OCC(=O)N[C@@H](Cc4c[nH]c5ccccc45)C(=O)O)ccc23)cc1", "inhibition": "26.4% (active)"}, {"smiles": "Cc1ccc(S(=O)(=O)Nc2nc3ccccc3s2)cc1[N+](=O)[O-]", "inhibition": "6.62% (active)"}, {"smiles": "CC(=N\\NC(=O)c1cc(Br)ccc1O)/C(=N/O)C(=O)Nc1ccccc1", "inhibition": "3.8%"}, {"smiles": "Cn1c2ccccc2c2cc(/C=C(\\NC(=O)c3ccccc3)C(=O)NCC(=O)O)ccc21", "inhibition": "12.6% (active)"}, {"smiles": "Cc1noc(NS(=O)(=O)c2ccc(NC(=O)c3oc4ccc(F)cc4c3C)cc2)c1C", "inhibition": "25.4% (active)"}, {"smiles": "CCCCC[C@@H]1C=C(C(=O)O)[C@H](c2ccc(C#N)cc2)N1S(=O)(=O)c1ccc(C)cc1", "inhibition": "20.6% (active)"}, {"smiles": "Cc1oc2c(F)c(F)c(F)c(F)c2c1S(=O)(=O)Nc1cccc(C(F)(F)F)c1", "inhibition": "13.1% (active)"}, {"smiles": "Cc1cc(F)ccc1S(=O)(=O)Nc1ncnc2scc(-c3ccc(F)cc3)c12", "inhibition": "34.7% (active)"}, {"smiles": "N#CCC(=O)Nc1ccc(C(=O)OCC(=O)Nc2sc3c(c2C#N)CCCC3)cc1", "inhibition": "17% (active)"}, {"smiles": "CCOc1ccc(-n2c(O)c(/C=N/Nc3nnc(C)c(=O)[nH]3)c3ccccc3c2=O)cc1", "inhibition": "22.9% (active)"}, {"smiles": "COc1ccc(C(N)c2csc(NC(=O)Nc3cccc(C(F)(F)F)c3)n2)cc1", "note": "(stereo not drawn)", "inhibition": "10.1% (active)"}, {"smiles": "Cc1ccc(CSc2nc(-c3ccccc3)c(C#N)c(=O)[nH]2)cc1", "inhibition": "28.7% (active)"}, {"smiles": "Cc1ccccc1OCC(=O)Nc1nnc(S(=O)(=O)N2CCCC2)s1", "inhibition": "10.8% (active)"}, {"smiles": "CC(Oc1ccc2ccccc2c1)C(=O)NNC(=S)NC(=O)c1ccco1", "note": "(stereo not drawn)", "inhibition": "11.8% (active)"}, {"smiles": "O=C(O)c1ccc(N/N=C/c2cn(-c3ccccc3)nc2-c2cccs2)cc1", "inhibition": "23% (active)"}, {"smiles": "Cc1sc2nc(SCC(=O)c3ccc(O)c(O)c3)n(Cc3ccco3)c(=O)c2c1C", "inhibition": "31.4% (active)"}, {"smiles": "Oc1c(Cl)cc(Cl)c(Cl)c1Cc1c(O)c(Cl)cc(Cl)c1Cl", "inhibition": "76.5% (active)"}, {"smiles": "O=C(O)c1ccc(NN=CC2=C(N3CCOCC3)/C(=C/c3ccccc3)CC2)cc1", "inhibition": "30.8% (active)"}, {"smiles": "COC(=O)c1ccc(COc2ccc(/C=C/C(=O)c3ccc(OC)c(CSCC(=O)O)c3)cc2OC)cc1", "inhibition": "24.1% (active)"}, {"smiles": "Cc1ccc(S(=O)(=O)N2[C@@H](c3cccc4ccccc34)C(C(=O)O)=C[C@H]2C(C)(C)C)cc1", "inhibition": "15.6% (active)"}, {"smiles": "Cc1c(CCC(=O)N[C@@H](CC(C)C)C(=O)O)c(=O)oc2c(C)c3oc4c(c3cc12)CCCC4", "inhibition": "12.2% (active)"}, {"smiles": "NC(=O)c1c(Nc2nc3c(F)cccc3s2)sc2c1CCCC2", "inhibition": "14.3% (active)"}, {"smiles": "O=c1cc(CN2CCN(S(=O)(=O)/C=C/c3ccccc3)CC2)c2ccc(O)cc2o1", "inhibition": "13.1% (active)"}, {"smiles": "Nc1cccc(-c2cc(-c3ccccc3)nc(-c3cccc(N)c3)n2)c1", "inhibition": "6.95% (active)"}, {"smiles": "Cc1cc(/C=C2/C(=N)N3C(=NC2=O)SN=C3S(C)(=O)=O)c(C)n1-c1ccccc1", "inhibition": "53.2% (active)"}, {"smiles": "CCOC(=O)C1Nc2ccc(C(F)(F)F)cc2C2C=CCC12", "note": "(stereo not drawn)", "inhibition": "9.84% (active)"}, {"smiles": "COc1ccc(OC)c(NC(=O)CSc2nc(-c3ccccc3)cc(=O)[nH]2)c1", "inhibition": "5.74% (active)"}, {"smiles": "COc1ccccc1/C=C/C=N/n1c(-c2ccc(Cl)cc2Cl)n[nH]c1=S", "inhibition": "15.2% (active)"}, {"smiles": "Cc1ccc(N=C2NC(=O)/C(=C/C=C/c3ccco3)S2)cc1C", "inhibition": "23.8% (active)"}, {"smiles": "Cc1ccc(S(=O)(=O)N2[C@@H](c3ccc(Br)cc3)C(C(=O)O)=C[C@H]2CC2CCCC2)cc1", "inhibition": "34.4% (active)"}, {"smiles": "NC(c1csc(NC(=O)Nc2cccc(C(F)(F)F)c2)n1)C1CCCCC1", "note": "(stereo not drawn)", "inhibition": "4.91% (active)"}, {"smiles": "Cc1cc(N2C(=O)C(O)=C(C(=O)c3ccc(C)o3)C2c2ccc(OCc3ccccc3)cc2)no1", "note": "(stereo not drawn)", "inhibition": "23.8% (active)"}, {"smiles": "Cc1cc(C(=O)N/N=C/c2ccc(O)c([N+](=O)[O-])c2)c(C)n1-c1ccc(F)cc1", "inhibition": "14.8% (active)"}, {"smiles": "Cc1ccc(/C=C/C(=O)Nc2ccc([N+](=O)[O-])c(NC(=O)/C=C/c3ccc(C)o3)c2)o1", "inhibition": "24.9% (active)"}, {"smiles": "O=C(N/N=C/c1cccnc1)c1cc2ccccc2cc1O", "inhibition": "4.9% (active)"}, {"smiles": "Cc1ccc(CNC(=O)C2CCN(S(=O)(=O)c3ccc4nc5c(c(C(=O)O)c4c3)CC(C)CC5)CC2)cc1", "note": "(stereo not drawn)", "inhibition": "11.1% (active)"}, {"smiles": "COc1ccc(-c2cc(C(=O)NC(Cc3c[nH]c4ccccc34)C(=O)O)c(C)o2)cc1OC", "note": "(stereo not drawn)", "inhibition": "16.9% (active)"}]}]}
